A number with no mark means an inactive call. Records with an inconclusive call do not appear. Activity calls are given as the source filed them. Unless noted, calls follow the shape of the dose curve; as a rule, active = well fitted curve in either direction with a large enough effect (not every such curve was filed as active); inconclusive = small, poorly fitted or top-dose-only effect, or another doubt; inactive = flat fitted curve, though single readings scatter.
How the values were obtained:
[1] = molecular target: Lysosomal acid glucosylceramidase (Homo sapiens) (UniProt P04062); test: Glucocerebrosidase-p2 (AID 348; in the data active = potency below about 10 µM; also: potency is read from the fitted curve at half-maximal effect); settings: purified GBA, blue fluorogenic substrate, 40 min
How it was run: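 Normal human glucocerebrosidase (0.2 nM) with blue fluorogenic substrate (80 uM final) in citrate/phosphate pH 5.9 with 10mM sodium taurocholate, 0.01% tween-20; 40 min RT, NaOH/glycine stop; fluorescence Ex 365/Em 440; AC50 from a titration from 0.6 nM upwards.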

[2] = AP1 Signaling Pathway (AID 357); settings: ME-180 AP-1-bla reporter, EGF-induced, beta-lactamase ratio, 5 h; at 7.69 µM (top of the series) unless noted;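 also: ME-180 reporter cells stimulated with EGF at its EC50 level; % is scaled to controls: 0 for no effect and ±100 for the full control effect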
How it was run: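 First, ME-180 AP-1-bla cells were cultured overnight at 37 °C in low-serum Opti-MEM. Next, titrated compounds with EC50 EGF were incubated 5 hours. Finally, CCF4 was added for 2.5 hours and the 460/530 nm ratio recorded.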

[3] = molecular target: Cytochrome P450 1A2 (Homo sapiens) (UniProt P05177); test: p450-cyp1a2 (AID 410; calls by dose curve; also: potency is read from the fitted curve at half-maximal effect;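 as to activity change, negative = inhibition: -100% = full effect of reference inhibitor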); settings: recombinant CYP1A2, luciferin-ME demethylation, luminescence; series mostly up to 57 µM
How it was run: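 Luminescent demethylation readout: Luciferin-ME (100uM, equal to Km) turned over by 20nM CYP1A2 for 60 min at room temperature after NADPH regeneration addition, following 10 min compound preincubation. Normalization used 57 uM furafylline as full inhibition.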

[4] = Stat Signaling Pathway (AID 446); settings: ME-180 SIE beta-lactamase reporter, IL-6 stimulated, 5 h; at 7.69 µM (top of the series) unless noted;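 also: ME-180 cervical cancer cells given 40 pM IL-6 alongside compound; SIE-controlled beta-lactamase reporter measured as 460/530 nm FRET emission ratio; % is scaled to controls: 0 for no effect and ±100 for the full control effect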
How it was run: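 Emission at 460 and 530 nm (excitation 405 nm) reports SIE-controlled beta-lactamase in ME-180 cells. Cells received compound with 40 pM IL-6 for 5 hrs at 37 C; data scaled between 300 pM IL-6 and 125 nM JAK-inhibitor controls.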

[5] = molecular target: Glucocorticoid receptor (Homo sapiens) (UniProt P04150); test: GR-EFC Redistribution (AID 451; calls by dose curve; also: potency is read from the fitted curve at half-maximal effect); settings: CHO-K1 GR-EFC translocation, beta-gal luminescence, 2 h
How it was run: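 CHO-K1 cells stably expressing nuclear-localized β-gal enzyme acceptor and GR fused C-terminally to the enzyme donor fragment; ligand-driven nuclear translocation restores β-gal by complementation. Compounds titrated up to 46 uM final, 2 h at 37 °C; luminescence read.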

[6] = molecular target: Mitogen-activated protein kinase 10 (Mus musculus) (UniProt Q61831); test: JNK3 AlphaScreen Assay (AID 530); settings: JNK3 lysate, c-Jun phosphorylation; series mostly up to 57.1 µM;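 also: kinase came from lysate of stimulated human HepG2 cells; signal reports phosphorylation of biotinylated GST-cJun 1-79 at Ser73 with 10 µM ATP; % is scaled to controls: 0 for no effect and ±100 for the full control effect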
How it was run: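 Phosphorylation of biotinylated GST-cJun(1-79) at Ser73 is measured by AlphaScreen proximity luminescence. Enzyme is JNK3 in HepG2 lysates activated with interleukin-1beta and tumor necrosis factor alpha; ATP is 10 uM final.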

[7] = molecular target: 3',5'-cyclic-AMP phosphodiesterase 4B (Homo sapiens) (UniProt Q07343); test: qHTS Assay for Inhibitors of PDE-IV (AID 607; active = well fitted activation curve with a large enough effect in the main read-out, with a control signal flat, not every such curve was filed as active; also: % of control where 0% means no effect); settings: HEK293 ACTOne CNG channel cells, membrane potential fluorescence; series mostly up to 22.9 µM
How it was run: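 The readout is membrane depolarisation from a cAMP-sensing CNG channel, detected with a potential dye at ex 535/em 590. Cells were HEK293-derived (endogenous PDE-IV) at 1000 cells/well, titrated up to 22.9 uM final.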

[8] = qHTS Assay for Identification of Small Molecule Agonists for Hypoxia Response Element Signaling Pathway (AID 914; active = well fitted activation curve with a large enough effect in the signal ratio, with a control signal flat, not every such curve was filed as active; the % refers to the signal ratio; also: potency is read from the fitted curve at half-maximal effect; as to activation: % of control where 0% means no effect); settings: ME-180 (cervical carcinoma) HRE-bla reporter, beta-lactamase ratio, CoCl2, 17 h; activation: hits give high values
How it was run: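 qHTS titration; ME-180 HRE-bla cells; EC50 CoCl2 co-treatment, 17 h at 37 degrees Celsius; CCF4 dye, ex 405nm, em 460nm and 530nm; %Activity from ratio; AC50.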

[9] = Primary qHTS for small molecule stabilizers of the endoplasmic reticulum resident proteome: Secreted ER Calcium Modulated Protein (SERCaMP) assay (AID 1508630; active = well fitted curve in the direction sought with a large enough effect; an effect the other way counts as inactive or inconclusive; also: % is scaled to controls: 0 for no effect and ±100 for the full control effect); settings: SH-SY5Y GLuc-SERCaMP (Gaussia luciferase released on ER calcium loss) secretion, thapsigargin, luminescence; series mostly up to 38.4 µM
How it was run: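 The SH-SY5Y reporter protocol was run at 3 concentrations up to 38.3 uM (primary) or 11 concentrations (follow-up): 16 h compound, 100 nM thapsigargin for 4 h, then extracellular luciferase luminescence.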

[10] = molecular target: Cytochrome P450 3A4 (Homo sapiens) (UniProt P08684); test: qHTS Assay for Activators of Cytochrome P450 3A4 (AID 885; active = well fitted curve in the direction sought with a large enough effect; an effect the other way counts as inactive or inconclusive; also: nearly all actives have a fitted effect of over 65% in size); settings: recombinant CYP3A4, Luciferin-PPXE luminescence, 60 min; series mostly up to 57.1 µM
How it was run: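 Activators are scored by enhanced luminescence from CYP3A4 conversion of luciferin-PPXE (25uM, equal to KM) to luciferin, after 60 min at RT with an NADPH-regenerating system.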

[11] = molecular target: Cytochrome P450 3A4 (Homo sapiens) (UniProt P08684); test: qHTS Assay for Inhibitors and Substrates of Cytochrome P450 3A4 (AID 884; active = well fitted curve in the direction sought with a large enough effect; an effect the other way counts as inactive or inconclusive; also: potency is read from the fitted curve at half-maximal effect; nearly all actives have a fitted effect of over 50% in size); settings: recombinant CYP3A4, Luciferin-PPXE luminescence; series mostly up to 57.1 µM
How it was run: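 Luminescent readout of luciferin produced by CYP3A4 (20 nM) dealkylation of Luciferin-PPXE, 25 uM (its KM). NADPH-driven reaction ran 60 min at RT after 10 min compound preincubation; data scaled to 57 uM ketoconazole as 100% inhibition.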

[12] = molecular target: Cytochrome P450 2C19 (Homo sapiens) (UniProt P33261); test: qHTS Assay for Inhibitors and Substrates of Cytochrome P450 2C19 (AID 899; active = well fitted curve in the direction sought with a large enough effect; an effect the other way counts as inactive or inconclusive; also: nearly all actives have a fitted effect of over 60% in size; also: potency is read from the fitted curve at half-maximal effect); settings: recombinant CYP2C19, luciferin-H EGE luminescence; series mostly up to 57.1 µM
How it was run: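 In 50mM KPO4, the reaction held 5nM enzyme and KM-level (10uM) Luciferin-H EGE; it ran 60 min at 37C after NADPH regeneration and a 10 min compound preincubation. Luminescence values were scaled to 57uM ketoconazole as complete inhibition.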

[13] = NFAT Signaling Pathway (AID 444); settings: Jurkat NFAT-bla M1, carbachol, beta-lactamase ratio, 5 h; at 7.69 µM (top of the series) unless noted
How it was run: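 Jurkat cells carrying an NFAT-driven β-lactamase reporter and co-transfected muscarinic M1 receptor were treated with compound plus carbachol (1 uM final, an EC50 level) for 5 h at 37 °C. CCF4 loading followed for 1 h at RT; 460/530 nm ratio gave %activity.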

[14] = molecular target: Glucocorticoid receptor (Homo sapiens) (UniProt P04150); test: GR-GFP Redistribution (AID 450;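 active = compounds whose dose series gives a full or clear partial fitted curve of increased nuclear translocation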; also: potency is read from the fitted curve at half-maximal effect); settings: U2OS GR-GFP nuclear translocation, laser cytometry, 2 h
[15] = molecular target: Cytochrome P450 2C9 (Homo sapiens) (UniProt P11712); test: qHTS Assay for Inhibitors and Substrates of Cytochrome P450 2C9 (AID 883; active = well fitted curve in the direction sought with a large enough effect; an effect the other way counts as inactive or inconclusive; also: % is scaled to controls: 0 for no effect and ±100 for the full control effect; nearly all actives have a fitted effect of over 60% in size); settings: recombinant CYP2C9, luciferin-H luminescence, 60 min; series mostly up to 57.1 µM
How it was run: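 CYP2C9 deoxyluciferin hydroxylation, 37C, 60 min with NADPH regeneration; 10nM enzyme, 100uM Luciferin-H (KM). Glo detection reagent stopped reaction; luminescence normalized to sulphaphenazole (57uM) full inhibition.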

[16] = molecular target: Cytochrome P450 2D6 (Homo sapiens) (UniProt P10635); test: qHTS Assay for Inhibitors and Substrates of Cytochrome P450 2D6 (AID 891; active = well fitted curve in the direction sought with a large enough effect; an effect the other way counts as inactive or inconclusive; also: nearly all actives have a fitted effect of over 60% in size; also: potency is read from the fitted curve at half-maximal effect); settings: recombinant CYP2D6, luciferin-ME EGE luminescence; series mostly up to 57.1 µM
How it was run: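 Luminescent read-out of luciferin formed by 5 nM human CYP2D6 demethylating 30 uM Luciferin-ME EGE (Km level) over 60 min at room temperature after NADPH regeneration addition. Data normalized to full inhibition by 1.43 uM quinidine.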

Cytochrome P450 1A2 (Homo sapiens), sequence (P05177 whole entry, looked up): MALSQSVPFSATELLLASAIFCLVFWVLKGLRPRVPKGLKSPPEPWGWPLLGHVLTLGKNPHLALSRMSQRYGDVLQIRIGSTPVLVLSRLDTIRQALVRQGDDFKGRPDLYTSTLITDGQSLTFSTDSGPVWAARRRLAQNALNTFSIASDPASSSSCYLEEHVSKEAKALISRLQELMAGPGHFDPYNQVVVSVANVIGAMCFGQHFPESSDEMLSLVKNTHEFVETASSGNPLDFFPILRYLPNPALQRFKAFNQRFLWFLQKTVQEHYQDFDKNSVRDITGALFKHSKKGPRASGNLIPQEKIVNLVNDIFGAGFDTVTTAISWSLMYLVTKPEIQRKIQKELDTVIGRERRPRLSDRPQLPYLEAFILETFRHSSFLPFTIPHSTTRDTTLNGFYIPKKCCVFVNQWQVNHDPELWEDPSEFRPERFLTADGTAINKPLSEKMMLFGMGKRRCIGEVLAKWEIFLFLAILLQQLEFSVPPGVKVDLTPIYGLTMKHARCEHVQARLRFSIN
3',5'-cyclic-AMP phosphodiesterase 4B (Homo sapiens), sequence (Q07343 whole entry, looked up): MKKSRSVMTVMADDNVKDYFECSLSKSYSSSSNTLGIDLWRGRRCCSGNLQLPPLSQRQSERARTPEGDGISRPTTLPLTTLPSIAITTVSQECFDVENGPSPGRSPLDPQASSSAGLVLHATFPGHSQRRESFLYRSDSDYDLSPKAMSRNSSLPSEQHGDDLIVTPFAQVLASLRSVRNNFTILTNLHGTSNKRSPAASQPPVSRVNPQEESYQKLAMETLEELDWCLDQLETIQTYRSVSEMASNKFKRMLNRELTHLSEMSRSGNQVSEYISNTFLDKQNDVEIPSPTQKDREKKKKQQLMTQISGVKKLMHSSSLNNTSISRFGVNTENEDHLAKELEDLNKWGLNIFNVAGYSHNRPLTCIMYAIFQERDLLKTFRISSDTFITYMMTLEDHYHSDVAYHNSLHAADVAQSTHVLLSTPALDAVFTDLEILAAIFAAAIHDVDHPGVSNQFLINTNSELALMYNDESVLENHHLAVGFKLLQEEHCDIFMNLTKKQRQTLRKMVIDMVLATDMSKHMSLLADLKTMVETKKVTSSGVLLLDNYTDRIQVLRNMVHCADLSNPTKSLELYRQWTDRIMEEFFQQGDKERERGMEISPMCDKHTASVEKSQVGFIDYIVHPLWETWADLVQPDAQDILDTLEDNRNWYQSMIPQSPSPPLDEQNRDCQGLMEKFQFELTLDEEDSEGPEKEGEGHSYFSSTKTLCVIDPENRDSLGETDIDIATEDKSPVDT
Glucocorticoid receptor (Homo sapiens), sequence (P04150 whole entry, looked up, the tested form may be a part): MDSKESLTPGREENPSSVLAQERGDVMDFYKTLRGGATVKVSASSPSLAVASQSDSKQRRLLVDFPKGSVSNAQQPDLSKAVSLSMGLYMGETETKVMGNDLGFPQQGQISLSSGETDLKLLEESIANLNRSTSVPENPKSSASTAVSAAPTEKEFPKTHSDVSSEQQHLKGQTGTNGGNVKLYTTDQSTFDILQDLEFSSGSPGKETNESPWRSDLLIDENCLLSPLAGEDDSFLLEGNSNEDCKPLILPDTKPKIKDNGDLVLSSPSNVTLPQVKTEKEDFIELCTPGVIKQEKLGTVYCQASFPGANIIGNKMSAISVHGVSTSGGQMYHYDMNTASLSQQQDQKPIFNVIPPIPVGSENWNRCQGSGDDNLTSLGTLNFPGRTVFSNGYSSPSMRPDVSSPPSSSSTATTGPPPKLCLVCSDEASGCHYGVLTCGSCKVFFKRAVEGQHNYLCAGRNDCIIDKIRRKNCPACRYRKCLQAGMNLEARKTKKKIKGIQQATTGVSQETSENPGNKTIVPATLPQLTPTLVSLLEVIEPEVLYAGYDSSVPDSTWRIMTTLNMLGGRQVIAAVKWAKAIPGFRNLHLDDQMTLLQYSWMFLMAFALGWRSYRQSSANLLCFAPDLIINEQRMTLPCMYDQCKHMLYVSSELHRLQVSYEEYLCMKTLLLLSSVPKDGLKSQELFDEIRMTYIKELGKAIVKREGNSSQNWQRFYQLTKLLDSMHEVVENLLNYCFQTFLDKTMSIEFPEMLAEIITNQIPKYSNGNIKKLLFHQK
Cytochrome P450 3A4 (Homo sapiens), sequence (P08684 whole entry, looked up): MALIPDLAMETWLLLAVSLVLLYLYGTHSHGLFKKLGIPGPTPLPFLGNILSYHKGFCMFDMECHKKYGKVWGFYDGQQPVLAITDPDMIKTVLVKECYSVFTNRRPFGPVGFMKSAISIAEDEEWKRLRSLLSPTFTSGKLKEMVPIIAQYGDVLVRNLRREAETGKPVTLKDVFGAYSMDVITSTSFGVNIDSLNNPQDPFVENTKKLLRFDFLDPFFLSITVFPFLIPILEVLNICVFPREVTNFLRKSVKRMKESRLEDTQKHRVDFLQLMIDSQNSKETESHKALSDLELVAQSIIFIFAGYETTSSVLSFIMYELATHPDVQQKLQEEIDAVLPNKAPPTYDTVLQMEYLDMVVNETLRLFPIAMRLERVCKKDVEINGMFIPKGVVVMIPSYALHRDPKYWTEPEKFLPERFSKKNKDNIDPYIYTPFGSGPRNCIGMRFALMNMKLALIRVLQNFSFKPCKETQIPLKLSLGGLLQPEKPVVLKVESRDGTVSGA
Lysosomal acid glucosylceramidase (Homo sapiens), sequence (P04062 whole entry, looked up): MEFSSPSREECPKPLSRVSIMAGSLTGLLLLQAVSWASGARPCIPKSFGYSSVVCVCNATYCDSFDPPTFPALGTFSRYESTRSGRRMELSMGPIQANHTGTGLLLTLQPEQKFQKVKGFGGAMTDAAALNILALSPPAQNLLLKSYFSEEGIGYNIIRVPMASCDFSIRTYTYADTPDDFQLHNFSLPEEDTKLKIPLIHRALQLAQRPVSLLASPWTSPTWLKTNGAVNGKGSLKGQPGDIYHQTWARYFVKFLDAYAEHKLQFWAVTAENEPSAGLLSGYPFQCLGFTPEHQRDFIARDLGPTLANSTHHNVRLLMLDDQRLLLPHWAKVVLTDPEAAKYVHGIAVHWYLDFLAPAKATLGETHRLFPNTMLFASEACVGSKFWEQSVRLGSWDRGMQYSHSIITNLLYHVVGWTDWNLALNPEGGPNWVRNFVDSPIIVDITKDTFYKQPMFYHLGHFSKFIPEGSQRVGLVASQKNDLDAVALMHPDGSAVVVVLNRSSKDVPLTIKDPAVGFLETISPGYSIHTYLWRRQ
Cytochrome P450 2C19 (Homo sapiens), sequence (P33261 whole entry, looked up): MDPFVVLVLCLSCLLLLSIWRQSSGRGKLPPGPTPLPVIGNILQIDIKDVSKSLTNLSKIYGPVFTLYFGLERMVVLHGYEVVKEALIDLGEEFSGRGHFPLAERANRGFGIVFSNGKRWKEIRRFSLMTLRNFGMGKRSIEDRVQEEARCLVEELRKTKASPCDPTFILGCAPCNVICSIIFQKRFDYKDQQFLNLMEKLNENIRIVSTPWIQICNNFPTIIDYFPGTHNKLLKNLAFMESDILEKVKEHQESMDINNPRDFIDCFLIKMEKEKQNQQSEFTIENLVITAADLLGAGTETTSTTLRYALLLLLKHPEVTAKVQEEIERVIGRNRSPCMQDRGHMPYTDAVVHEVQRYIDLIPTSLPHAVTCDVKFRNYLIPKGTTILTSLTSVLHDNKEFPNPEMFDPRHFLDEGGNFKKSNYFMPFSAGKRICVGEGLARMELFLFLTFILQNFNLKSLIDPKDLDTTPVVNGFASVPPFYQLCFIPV
Cytochrome P450 2D6 (Homo sapiens), sequence (P10635 whole entry, looked up): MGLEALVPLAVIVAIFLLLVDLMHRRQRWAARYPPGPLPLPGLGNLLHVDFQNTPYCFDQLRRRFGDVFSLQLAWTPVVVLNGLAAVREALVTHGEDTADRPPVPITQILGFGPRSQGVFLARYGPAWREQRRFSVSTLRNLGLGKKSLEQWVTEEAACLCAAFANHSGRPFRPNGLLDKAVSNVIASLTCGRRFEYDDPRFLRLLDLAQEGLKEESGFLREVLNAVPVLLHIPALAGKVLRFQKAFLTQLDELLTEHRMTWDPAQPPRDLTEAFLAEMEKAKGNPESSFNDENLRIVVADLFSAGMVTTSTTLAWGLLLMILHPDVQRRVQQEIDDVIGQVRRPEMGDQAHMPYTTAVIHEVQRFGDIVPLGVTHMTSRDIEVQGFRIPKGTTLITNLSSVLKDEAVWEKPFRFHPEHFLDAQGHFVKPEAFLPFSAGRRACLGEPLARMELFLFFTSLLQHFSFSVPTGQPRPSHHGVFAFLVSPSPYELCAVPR
Cytochrome P450 2C9 (Homo sapiens), sequence (P11712 whole entry, looked up): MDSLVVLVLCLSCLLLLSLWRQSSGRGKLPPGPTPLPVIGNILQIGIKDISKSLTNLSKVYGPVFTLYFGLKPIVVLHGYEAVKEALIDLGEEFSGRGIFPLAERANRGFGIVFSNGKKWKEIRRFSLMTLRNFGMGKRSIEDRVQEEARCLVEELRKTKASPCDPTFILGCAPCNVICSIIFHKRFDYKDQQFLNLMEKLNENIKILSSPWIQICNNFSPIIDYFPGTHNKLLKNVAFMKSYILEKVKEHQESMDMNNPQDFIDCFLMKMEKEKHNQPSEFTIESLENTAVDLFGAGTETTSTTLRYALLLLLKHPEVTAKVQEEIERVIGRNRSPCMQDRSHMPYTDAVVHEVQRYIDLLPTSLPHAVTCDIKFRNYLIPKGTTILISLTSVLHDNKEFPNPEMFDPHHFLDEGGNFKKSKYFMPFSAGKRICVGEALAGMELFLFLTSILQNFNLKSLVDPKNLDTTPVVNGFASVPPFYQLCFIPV

| SMILES | Potency [1] [µM] | activity change, negative = inhibition [2] [%] | Potency [3] | activity, negative = inhibition [4] [%] | Potency [5] [µM] | Potency [6] | Potency [7] | activation [8] [%] | outcome [9] | Potency [8] | Potency [10] | Potency [11] | Potency [12] | activity change, negative = inhibition [13] [%] | Potency [14] [µM] | Potency [15] | Potency [16] |
| --- | --- | --- | --- | --- | --- | --- | --- | --- | --- | --- | --- | --- | --- | --- | --- | --- | --- |
| COC(=O)N1CCC2(CCCN(Cc3ccccc3)C2)CC1 | > 11.4 | -5.44 | inactive | 2.77 | > 46 | inactive | inactive | 3.12 | inactive |  |  |  |  |  |  |  |  |
| Cn1c(=O)c(-c2cccs2)nc2cnc(Oc3ccccc3)nc21 | > 11.4 | 12.2 | 7.94 µM (active) |  | > 46 |  | inactive |  | inactive | 3.16 µM (active) |  |  |  |  |  |  |  |
| N#Cc1cccc(NC(=O)N2CCCC3(CCN(C(=O)c4csnn4)CC3)C2)c1 | > 11.4 | 6.7 | inactive | -0.264 | > 46 | inactive | inactive | -5.53 | inactive |  | inactive |  |  |  |  |  |  |
| O=S(=O)(c1ccccc1)N1CCC2(CCCN(Cc3ccncc3)C2)CC1 | > 11.4 | -20.2 | 12.6 µM (active) | -3.44 | > 46 | inactive | inactive |  | inactive |  | inactive | 3.98 µM (active) | 0.316 µM (active) |  |  |  |  |
| COc1ncc2nc(CCc3ccccc3)c(=O)n(Cc3ccc(F)cc3)c2n1 | > 11.4 | -3.95 |  | 2.49 | > 46 | inactive |  |  | inactive |  |  |  |  | -13.1 | > 9.22 |  |  |
| COc1ccccc1CN1CC2(CCN(S(=O)(=O)c3ccccc3)CC2)C1 | > 11.4 | 18.5 | inactive | 7.2 | > 46 |  | inactive |  | inactive |  | inactive |  | inactive |  |  | inactive | inactive |
| N#Cc1ccc(CN2CCCC3(CCN(S(=O)(=O)c4ccccc4)CC3)C2)cc1 | > 11.4 | -11.3 | inactive | -1.86 | > 46 | inactive | inactive |  | inactive |  | inactive | 3.16 µM (active) |  |  |  |  | 0.631 µM (active) |
| COc1ccc(-c2nc3cnc(N4CCN(C)CC4)nc3n(CCC#N)c2=O)cc1 | > 11.4 | 23.4 | inactive |  | > 46 | inactive | inactive |  | inactive | 3.16 µM (active) | inactive |  |  |  | > 9.22 |  |  |

— PubChem BioAssay (NCATS)
